# Measured values from PubChem BioAssay (NCI).
# The panel holds about 83,000 compounds, 20% with a hit somewhere; the sample as a whole holds those more often.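 The endpoint reported here, percent growth, reads 100 for growth as untreated, 0 for no net growth and -100 for all cells dead.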 A number with no mark means an inactive call. Active and inactive are the calls of the source.
# Test system: EKVX NSCLC
# Test: NCI-60 one-dose screen, 48 h (100 = growth as untreated, 0 = no growth, -100 = all killed)
# Conditions: 10 µM unless noted
# Method: Growth inhibition of the EKVX human Non-Small Cell Lung tumor cell line is measured as a screen for anti-cancer activity. Cells are grown in 96 well plates and exposed to the test compound for 48 hours. Compounds are tested at a single concentration, which is 10^-5 M for most compounds. The reported endpoint is percent growth (GI% or GIPRCNT), where numbers from 0 - 100% represent growth inhibition, and numbers from -100% - 0 represent cell death. For example, a value of 40 represents 60% growth inhibition. A value of 0 means no net growth occurred over the course of the experiment. A value of -40 indicates 40% of cells at the beginning of the experiment died by the end of the experiment. A value of -100 means all cells are dead at the end of the experiment.
# NCI-60 Human Tumor Cell Lines Screen was performed using the standard one-dose NCI protocol, which is described in more detail at https://dtp.cancer.gov/discovery_development/nci-60/default.htm.
# Compounds with GIPRCNT values below 10 were considered active. Activity score was based on GIPRCNT using the following formula: […]
# Score is 0 for GIPRCNT values of 100 or above, 50 for GIPRCNT values of 0, and 100 for GIPRCNT values of -100.
row,Structure (SMILES),growth
1,CCOC(=O)c1n[nH]n2c1nc(=O)c1cnn(C)c12,102%
2,Cn1cc(-c2nonc2-c2c[nH]c3ccc(F)cc23)c2cc(Br)ccc21,37.6%
3,Cc1[nH]c(C(=O)Nc2ccc(C(N)=O)cc2NC(C)C)c(Cl)c1Cl,87%
4,Cc1cc(F)ccc1S(=O)(=O)Nc1cc(-c2c(O)ccc3ccccc23)c(O)c2ccccc12,19%
5,O=P(O)(O)OCC1OC(n2cnc3c(NCc4ccccc4)ncnc32)C(O)C1O (stereo not given),24.7%
6,COC(=O)C1=C(C(=O)Nc2cccnc2)C2OC1(C(Cc1ccccc1)Oc1ccccc1)C1OC21 (stereo not given),101%
7,CCn1cc(C(=O)NN=C2CCCCCC2)c(=O)c2ccc(C)nc21,93.2%
8,Cc1ccccc1OCC(O)COc1ccccc1C,101%
9,CC(C)(CO)N(CCO)CCO,116%
10,COc1cc(-c2nc(SCCC(C)C)nc(N3CCOCC3)c2C#N)cc(OC)c1OC,100%
11,S=c1[nH]c2cc(Cl)ccc2o1,99.3%
12,Cn1cc(/C=C2/C(=O)Nc3ccccc32)c2ccccc21,78.2%
13,CCOC(=O)C(=Cc1cccc(C#N)c1)C(=O)OCC,82.3%
14,COc1cc(C2Cc3ncccc3-c3[nH]c(=O)c4cccnc4c32)cc(OC)c1OC (stereo not given),44.2%
15,O=C1NC(=C(Cl)Cl)/C(=N/S(=O)(=O)NCCc2c[nH]c3ccccc23)N1,101%
16,CCOC(=O)c1c(C)c2c(n1C)CSc1cc(S(=O)(=O)c3ccccc3)c(=O)[nH]c1-2,14.7% [100 µM]
17,NC(CSC(c1ccccc1)(c1ccccc1)c1ccc2c(c1)OCO2)C(=O)O (stereo not given),43.4%
18,CCCCCCCC/C=C\CCCCCCCCOc1ccccc1CC(=O)NCC[N+]1(C)CCCCC1,93.4%
19,Cn1cccc1/C=C1\C(=O)Nc2ccccc21,34.4%
20,COc1ccc2c(O)c(/C=C3\N=Nc4ccccc43)oc2c1C[C@H]1CCNC[C@H]1F,40%

row,Structure (SMILES),growth
1,CCCCCCCCn1ccc2cc(NC(=O)Cn3cc(CN4CCCCCC4)nn3)ccc21,74.1%
2,CCOC(=O)c1ccc2c(c1)c1c(C)c3ccncc3c(C)c1n2C,10.3%
3,O=[N+]([O-])/C(=C\c1ccco1)c1ccccc1Cl,83.1%
4,CC1=NN(c2ccc(Cl)cc2)CC1(C)N=O (stereo not given),70.1%
5,O=C1Nc2ccc(F)cc2/C1=N/c1nnc(Sc2ccccc2)s1,101%
6,Cc1ccc(-c2csc(NC(=O)N3CCN(c4cc5c(cc4F)c(=O)c(C(=O)O)cn5C4CC4)CC3)n2)cc1,20.4%
7,CCCCc1oc2ccccc2c1C(=O)c1ccc(O)cc1,92.3%
8,CN(C)c1ccc(C(=NO)c2ccc(N(C)C)cc2)cc1,50.8%
9,N#Cc1c(NC(=O)c2cccs2)[n+]([O-])c2ccc(Cl)cc2[n+]1[O-],98.7%
10,CCN1C(=O)N(CC)C2C1NN=c1s/c(=C\c3cc4ccccc4[nH]3)c(=O)n12 (stereo not given),54.5%
11,C[Se]C(=O)CC1=C2C=C(F)C=CC2/C(=C\c2ccc(S(C)=O)cc2)C1C (stereo not given),-7.14% (active)
12,CCN(CC)CCN(CCN(CC)CC)c1ccccc1,97.2%
13,O=C(c1ccc(F)c(Cl)c1)N1c2ccccc2Sc2ccccc21,74.1%
14,COc1cccc(/C=C2\COc3ccc(O)cc3C2=O)c1,98.4%
15,O=C(CN1C(=O)/C(=C/c2ccco2)SC1=S)NCCc1c[nH]c2ccc(F)cc12,98.3%
16,Cc1cscc(C)c1=S,110%
17,CC/C=C\C/C=C/C=C1/C(=O)C=C[C@@H]1C/C=C\CCCC(=O)OC,99.4%
18,Clc1nn2c(Cn3cnc4c(NCc5ccccc5)ncnc43)nnc2c2ccccc12,52%
19,CCNc1nc(-c2ccc(F)cc2)c(C#N)c(=O)n1C,29.1%
20,Cc1ccc(-c2nc(C#N)c(S(=O)(=O)NCCO)o2)cc1,104%
